From PubChem BioAssay (Tox21)
Inconclusive results are not listed. Calls of active or inactive are those of the source. Unless noted, calls follow the shape of the dose curve; as a rule, active = well fitted curve in the direction sought with a large enough effect in the repeat runs; inconclusive = weak or mixed curves; inactive = no such curve, though single readings can be large; an effect the other way counts as inactive or inconclusive.

Key:
[1] = qHTS assay to identify small molecule agonists of the constitutive androstane receptor (CAR) signaling pathway - cell viability counter screen (AID 1224836); also: nearly all actives have a fitted effect of over 45% in size
Outline: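 Multiplexed viability check: HepG2-CYP2B6-hCAR cells, 15-point compound dosing, 0.75 uM PK11195 final, 23 h at 37 C, CellTiter-Fluor fluorescence.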

[2] = qHTS assay to identify small molecule antagonists of the constitutive androstane receptor (CAR) signaling pathway - cell viability counter screen (AID 1224837); also: nearly all actives have a fitted effect of over 45% in size; also: potency is read from the fitted curve at half-maximal effect
Outline: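 Counter screen run in HepG2-CYP2B6-hCAR cells: 4 hr settle, compound titration (15 concentrations) with 50 nM CITCO, 23 hr at 37 C/5% CO2, CellTiter-Fluor fluorescence.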

[3] = target: Nuclear receptor subfamily 1 group I member 3 (Homo sapiens) (UniProt Q14994); test: qHTS assay to identify small molecule agonists of the constitutive androstane receptor (CAR) signaling pathway (AID 1224839); also: nearly all actives have a fitted effect of over 15% in size; also: potency is read from the fitted curve at half-maximal effect;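 as to activation: HepG2 cells stably carrying human CAR and a CYP2B6 luciferase reporter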
Sequence of Nuclear receptor subfamily 1 group I member 3 (Homo sapiens) (Q14994 whole entry, looked up): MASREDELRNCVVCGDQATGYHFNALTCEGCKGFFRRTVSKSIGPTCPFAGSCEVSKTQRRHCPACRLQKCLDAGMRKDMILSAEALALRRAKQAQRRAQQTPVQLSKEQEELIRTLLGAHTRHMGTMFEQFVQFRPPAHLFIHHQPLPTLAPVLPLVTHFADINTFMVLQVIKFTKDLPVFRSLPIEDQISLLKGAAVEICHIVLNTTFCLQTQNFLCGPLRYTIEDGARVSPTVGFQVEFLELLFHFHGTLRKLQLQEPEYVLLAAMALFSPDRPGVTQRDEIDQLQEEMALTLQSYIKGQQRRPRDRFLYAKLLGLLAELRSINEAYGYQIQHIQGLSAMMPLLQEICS
Outline: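 Using human hepatoma HepG2 cells engineered with hCAR and a CYP2B6-2.2kb reporter, 15-concentration compound series were incubated 24 h alongside PK11195 at 0.75 uM final, with luminescence quantified afterwards.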

[4] = qHTS assay to identify small molecule antagonists of the estrogen related receptor signaling pathway with the pleiotropic PPARgamma coactivator (PGC) from Tox21 10K library (AID 1224841; call rule not given here; also: actives are mostly falling curves and most rising ones were filed inactive; nearly all actives have a fitted effect of over 50% in size)
Outline: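 qHTS antagonist format: PGC/ERR cells, 2k/well, compound in DMSO by pin transfer after 6 h attachment, 18 h treatment at 37 C, One-Glo luminescence read at 30 min.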

[5] = qHTS assay to identify small molecule agonists of the estrogen related receptor signaling pathway with the pleiotropic PPARgamma coactivator (PGC) from Tox21 10K library (AID 1224842); also: nearly all actives have a fitted effect of over 15% in size
Outline: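 PGC/ERR reporter cells (NTP line) were seeded 2,000 per well, rested 6 h at 37 C/5% CO2, then pin-dosed with compounds in DMSO for 18 h at 37 C; luciferase read by One-Glo luminescence after 30 min at room temperature.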

[6] = target: Thyrotropin receptor (Homo sapiens) (UniProt P16473); test: qHTS assay to identify small molecule agonists of the thyroid stimulating hormone receptor (TSHR) signaling pathway (AID 1224843; calls by dose curve; also: nearly all actives have a fitted effect of over 45% in size)
Sequence of Thyrotropin receptor (Homo sapiens) (P16473 whole entry, looked up): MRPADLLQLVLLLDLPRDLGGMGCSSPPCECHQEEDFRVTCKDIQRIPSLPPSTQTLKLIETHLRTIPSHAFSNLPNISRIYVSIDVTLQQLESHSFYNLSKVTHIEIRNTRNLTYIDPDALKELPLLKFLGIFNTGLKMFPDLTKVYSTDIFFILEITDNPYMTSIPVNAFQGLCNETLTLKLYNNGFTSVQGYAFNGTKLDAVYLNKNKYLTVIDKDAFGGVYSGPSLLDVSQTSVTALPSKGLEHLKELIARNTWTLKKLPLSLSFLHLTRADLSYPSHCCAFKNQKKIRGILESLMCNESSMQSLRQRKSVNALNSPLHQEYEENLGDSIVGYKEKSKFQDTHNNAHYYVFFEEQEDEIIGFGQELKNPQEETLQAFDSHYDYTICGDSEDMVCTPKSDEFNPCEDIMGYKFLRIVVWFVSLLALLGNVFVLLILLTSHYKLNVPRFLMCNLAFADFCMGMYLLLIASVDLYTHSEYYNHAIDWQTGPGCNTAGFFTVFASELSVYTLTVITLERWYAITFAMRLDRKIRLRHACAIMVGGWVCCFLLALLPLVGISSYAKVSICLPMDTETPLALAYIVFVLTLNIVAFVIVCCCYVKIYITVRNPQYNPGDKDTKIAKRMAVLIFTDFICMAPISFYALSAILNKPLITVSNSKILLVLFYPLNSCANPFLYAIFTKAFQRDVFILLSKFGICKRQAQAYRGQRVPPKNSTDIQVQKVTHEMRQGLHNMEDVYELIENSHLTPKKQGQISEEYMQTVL
Outline: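 TSHR-expressing HEK293 cells (800 per well) were exposed to compounds for 30 min at room temperature. cAMP was then detected by HTRF competition with cAMP-d2 and anti-cAMP cryptate, read after 1 h at room temperature. Fifteen concentrations, triplicate.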

[7] = qHTS assay to identify small molecule agonists of the hypoxia (HIF-1) signaling pathway - cell viability counter screen (AID 1224844; calls by dose curve; also: nearly all actives have a fitted effect of over 50% in size; also: potency is read from the fitted curve at half-maximal effect)
Outline: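 Cells (HRE-bla ME-180, 2,000 per well) sat 5 hrs at 37C, got compound for 17 hrs, were read for CCF4-AM FRET, and were finally lysed with CellTiter-Glo for a 30 min room-temperature luminescence read.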

[8] = qHTS assay to identify small molecule agonists of H2AX (AID 1224845; active = well fitted activation curve with a large enough effect in the signal ratio in the repeat runs, not every such curve was filed as active; the % refers to the signal ratio; also: potency is read from the fitted curve at half-maximal effect)
Outline: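 Wild-type CHO-K1 cells plated overnight, then exposed 3 hr at 37C to compounds at 15 concentrations (0.76% DMSO). Lysed, then HTRF anti-pH2AX(S139)-cryptate/anti-H2AX-d2 detection after 24 hr at room temperature; emissions 665 and 620 nm.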

[9] = qHTS assay to identify small molecule agonists of the hypoxia (HIF-1) signaling pathway (AID 1224846; active = well fitted activation curve with a large enough effect in the signal ratio in the repeat runs, not every such curve was filed as active; the % refers to the signal ratio)
Outline: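 A low-serum medium (0.5% dialyzed FBS) holding 2,000 HRE-bla ME-180 cells per well is preincubated for 5 hrs, dosed with compounds by pintool, and kept a further 17 hrs at 37C, 5% CO2 before CCF4-AM FRET detection of beta-lactamase.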

[10] = qHTS assay to identify small molecule agonists of H2AX - cell viability counter screen (AID 1224847; calls by dose curve; also: nearly all actives have a fitted effect of over 30% in size; also: potency is read from the fitted curve at half-maximal effect)
Outline: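 After overnight plating of 1000 CHO-K1 cells per well, a 15-concentration compound series was applied for 3 hr at 37C. Luminescence from CellTiter-Glo, read following 30 min at room temperature, reflected cell viability.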

[11] = qHTS assay to identify small molecule antagonists of the estrogen related receptor (ERR) signaling pathway from Tox21 library (AID 1224848); also: nearly all actives have a fitted effect of over 50% in size; also: potency is read from the fitted curve at half-maximal effect
Outline: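 Cells: ERR line, 2,000/well; 6 h preincubation 37 C/5% CO2. Cpd in DMSO via pin tool; 18 h, 37 C. ONE-Glo, 30 min RT, luminescence.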

[12] = qHTS assay to identify small molecule agonists of the estrogen related receptor (ERR) signaling pathway from Tox21 library (AID 1224849; calls by dose curve; also: nearly all actives have a fitted effect of over 15% in size); settings: ERR reporter cell line, ONE-Glo luciferase, 18 h; at 92.4 µM (top of the series) unless noted
Outline: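 Screening used an NTP-provided ERR luciferase cell line. Compounds in DMSO were added 6 h after seeding and left 18 h at 37 C before a 30 min ONE-Glo step and luminescence reading.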

[13] = qHTS RealTime-Glo MT Cell Viability Assay in HepG2 cells - 24 hour (AID 1224867); also: nearly all actives have a fitted effect of over 50% in size
Outline: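 HepG2 suspension premixed with RealTime-Glo reagents is plated at 600 cells per well and left 5 h at 37 C/5% CO2. Compounds in DMSO then go in, and bioluminescence reflecting viable cell number is recorded over 40 h.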

[14] = qHTS RealTime-Glo MT Cell Viability Assay in HEK293 cells - 32 hour (AID 1224868); also: nearly all actives have a fitted effect of over 50% in size; also: potency is read from the fitted curve at half-maximal effect
Outline: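 Reads taken at 0, 8, 16, 24, 32 and 40 h from the same wells. HEK293 cells (600/well) carried RealTime-Glo reagents from seeding, with compound added after a 5 h settle at 37 C.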

[15] = qHTS RealTime-Glo MT Cell Viability Assay in HepG2 cells - 40 hour (AID 1224870); also: nearly all actives have a fitted effect of over 50% in size; also: potency is read from the fitted curve at half-maximal effect
Outline: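 HepG2 cells mixed with RealTime-Glo MT reagents (NanoLuc plus cell-permeant prosubstrate) were seeded at 600 cells/well, incubated 5 h at 37 C/5% CO2, then pinned with compounds in DMSO; nonlytic luminescence tracked viability during 40 h treatment.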

[16] = target: Luciferin 4-monooxygenase (Photinus pyralis) (UniProt P08659); test: qHTS assay to identify small molecule inhibitors of firefly luciferase (AID 1224835); also: nearly all actives have a fitted effect of over 25% in size
Sequence of Luciferin 4-monooxygenase (Photinus pyralis) (P08659 whole entry, looked up): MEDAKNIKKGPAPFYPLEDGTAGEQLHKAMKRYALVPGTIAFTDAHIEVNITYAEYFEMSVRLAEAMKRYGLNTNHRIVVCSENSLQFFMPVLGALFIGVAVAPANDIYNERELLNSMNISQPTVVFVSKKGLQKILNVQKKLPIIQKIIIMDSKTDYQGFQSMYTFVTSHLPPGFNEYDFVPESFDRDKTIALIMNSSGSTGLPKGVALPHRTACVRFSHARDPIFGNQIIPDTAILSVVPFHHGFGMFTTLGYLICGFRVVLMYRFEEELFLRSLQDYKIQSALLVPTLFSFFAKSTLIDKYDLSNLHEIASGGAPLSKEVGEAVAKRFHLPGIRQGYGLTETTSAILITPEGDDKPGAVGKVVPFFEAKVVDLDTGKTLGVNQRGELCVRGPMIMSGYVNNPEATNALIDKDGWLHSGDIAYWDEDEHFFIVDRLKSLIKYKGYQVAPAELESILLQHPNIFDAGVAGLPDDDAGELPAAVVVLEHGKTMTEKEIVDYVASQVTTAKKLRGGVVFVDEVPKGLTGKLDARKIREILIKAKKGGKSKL
Outline: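 Quantitative HTS format; KM concentrations of both substrates. Purified P. pyralis FLuc activity quantified from luminescence images.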

[17] = A CellTox Green Cytotoxicity Assay to monitor cytotoxicity in HEK293 cells - 0 hour (AID 1224869); also: nearly all actives have a fitted effect of over 50% in size
Outline: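 Fluorescence intensity, read at 0, 8, 16, 24, 32 and 40 h of compound treatment, reflected dye binding to DNA of dead HEK293 cells; compounds (23 nL, DMSO) were added 5 h after plating cells with reagent.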

[18] = qHTS assay to identify small molecule antagonists of the estrogen related receptor signaling pathway with the pleiotropic PPARgamma coactivator (PGC) from Tox21 10K library - cell viability counter screen (AID 1224840; active = well fitted cell-killing curve with a large enough effect in the repeat runs, not every such curve was filed as active; also: nearly all actives have a fitted effect of over 40% in size)
Outline: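 Following seeding of 2,000 PGC/ERR cells/well and 6 hours' incubation, test compounds were delivered in DMSO. The plates then sat 17.5 hours at 37 C before a fluorogenic live-cell protease reagent (CellTiter-Fluor) was read after 30 min.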

[19] = target: Nuclear receptor subfamily 1 group I member 3 (Homo sapiens) (UniProt Q14994); test: qHTS assay to identify small molecule antagonists of the constitutive androstane receptor (CAR) signaling pathway (AID 1224838);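 also: HepG2 cells stably expressing hCAR with CYP2B6 luciferase reporter stimulated by CITCO; nearly all actives have a fitted effect of over 40% in size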; also: potency is read from the fitted curve at half-maximal effect
Outline: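 Cell line: HepG2 double-stable for hCAR and CYP2B6-2.2kb reporter. Agonist: CITCO, 50 nM final. Compounds: 15 concentrations, 24 h, 37 C. Detection: ONE-Glo luminescence.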
% is scaled to controls: 0 for no effect and ±100 for the full control effect.

CCCCC(CC)CNCC(CC)CCCC (configuration not stated)
inactive: Potency [1] | Potency [2] | Potency [3] | Potency [4] | Potency [5] | Potency [6] | Potency [7] | Potency [8] | outcome [9] | Potency [10] | Potency [11] | activity change, positive = activation [12] 4.2% | Potency [13] | Potency [14] | Potency [15]

CCCCC(=O)O[C@]1(C(=O)CO)[C@@H](C)C[C@H]2[C@@H]3CCC4=CC(=O)C=C[C@]4(C)[C@@]3(F)[C@@H](O)C[C@@]21C
active: Potency [7] 34.7 µM | Potency [8] 113 µM | Potency [11] 54.5 µM
inactive: Potency [16] | Potency [1] | Potency [2] | Potency [5] | outcome [9] | activity change, positive = activation [12] -45.4% | Potency [17] | Potency [15]

C/C=C/C=C/CCCCCCCO
inactive: Potency [16] | Potency [1] | Potency [2] | Potency [6] | Potency [7] | Potency [8] | outcome [9] | Potency [10] | Potency [13] | Potency [14] | Potency [17] | Potency [15]

OC(CCCN1CCCCC1)(c1ccccc1)c1ccccc1
inactive: Potency [16] | Potency [2] | Potency [3] | Potency [18] | Potency [4] | Potency [5] | Potency [6] | Potency [7] | Potency [10] | Potency [11] | activity change, positive = activation [12] 2.99% [at 42.5 µM] | Potency [13] | Potency [14] | Potency [17] | Potency [15]

O=C(CCCCCCC(=O)Nc1ccccc1)NO
active: Potency [19] 3.76 µM | Potency [7] 1.69 µM | Potency [14] 2.39 µM | Potency [15] 4.77 µM
inactive: Potency [16] | Potency [3] | Potency [18] | Potency [6] | outcome [9] | Potency [10] | Potency [17]

CCCCN(CCCC)C(=S)SSC(=S)N(CCCC)CCCC
inactive: Potency [1] | Potency [2] | Potency [18] | Potency [6] | Potency [13] | Potency [15]
active: Potency [10] 112 µM | Potency [14] 43.2 µM

CCOC(=O)N1CCC(n2c(=O)[nH]c3cc(Cl)ccc32)CC1
inactive: Potency [1] | Potency [2] | Potency [3] | Potency [6] | Potency [7] | outcome [9] | Potency [13] | Potency [17] | Potency [15]

CCC(Cc1ccccc1)(C(=O)c1ccc(N2CCOCC2)cc1)N(C)C (configuration not stated)
active: Potency [11] 17.2 µM
inactive: Potency [16] | Potency [2] | Potency [18] | Potency [5] | Potency [6] | Potency [7] | outcome [9] | activity change, positive = activation [12] -33.5% | Potency [13] | Potency [17] | Potency [15]

Nc1ccc(Cl)cc1[N+](=O)[O-]
inactive: Potency [2] | Potency [6] | Potency [7] | outcome [9] | Potency [11] | activity change, positive = activation [12] -0.746% | Potency [13] | Potency [14] | Potency [17] | Potency [15]

CC(CCO)CCc1ccccc1 (configuration not stated)
inactive: Potency [16] | Potency [1] | Potency [2] | Potency [18] | Potency [7] | Potency [8] | outcome [9] | Potency [10] | Potency [13] | Potency [14] | Potency [17] | Potency [15]

c1cc[c]([Bi]([c]2ccccc2)[c]2ccccc2)cc1
inactive: Potency [2] | Potency [19] | Potency [18] | Potency [5] | Potency [7] | outcome [9] | activity change, positive = activation [12] -40.9% | Potency [13] | Potency [17] | Potency [15]
active: Potency [3] 15.4 µM | Potency [11] 61.1 µM

CCNC(=O)N1CCN(CCCC(c2ccc(F)cc2)c2ccc(F)cc2)CC1
inactive: Potency [16] | Potency [19] | Potency [5] | Potency [7] | Potency [8] | Potency [10] | activity change, positive = activation [12] -50.1% [at 42.5 µM] | Potency [13] | Potency [15]
active: Potency [2] 21.1 µM | Potency [11] 7.5 µM | Potency [14] 16.9 µM

C[C@@H]1C[C@H]2[C@@H]3CCC4=CC(=O)C=C[C@]4(C)[C@@]3(F)[C@@H](O)C[C@]2(C)[C@@]1(O)C(=O)CO
inactive: Potency [1] | Potency [2] | Potency [3] | Potency [18] | Potency [8] | Potency [10] | Potency [13] | Potency [14] | Potency [17] | Potency [15]

CC1(C)C2=CCCC(C)(C)[C@]23CC[C@H]1C3
inactive: Potency [16] | Potency [2] | Potency [19] | Potency [3] | Potency [7] | Potency [8] | outcome [9] | Potency [10] | Potency [13] | Potency [14] | Potency [17] | Potency [15]

CCC(C(=O)OCCOCCN(CC)CC)c1ccccc1 (configuration not stated)
inactive: Potency [1] | Potency [2] | Potency [18] | Potency [7] | Potency [8] | outcome [9] | Potency [10] | Potency [13] | Potency [14] | Potency [17] | Potency [15]
